Results: PubChem BioAssay AID1159580 (chemical genetic matrix, 2015)
The campaign covered roughly 5,500 compounds. About 2,000 (36%) were called active. Another 18% or so got no clear call; they are omitted. No stated cut-off is given here; in the data, active means normalized growth mostly below about 0.91 (no sharp cut-off); inconclusive means no clear call, values can overlap the other calls; inactive means mostly above about 0.92. This is one part of the list.

Experiment: chemical genetic growth profiling, strain panel (AID 1159580);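 further: tested at 20 µM; growth read once vehicle control cultures reached saturation at 30 °C; 1 = growth at the plate median or of vehicle wells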
Settings: growth OD

Measured: normalized growth

CN(C)C(=S)SSC(=S)N(C)C
active: S. cerevisiae deletion strains, locus YJR075W, strain HOC1, stronger effect = lower value 0.0622 | S. cerevisiae deletion strains, locus YKL009W, strain mrt4, stronger effect = lower value 0.657 | S. cerevisiae deletion strains, locus YKL068W, stronger effect = lower value 0.055 | S. cerevisiae deletion strains, locus YKL085W, strain MDH1 (second series), stronger effect = lower value 0.0509 | S. cerevisiae deletion strains, locus YKL085W, strain MDH1, stronger effect = lower value 0.0509 | S. cerevisiae deletion strains, locus YKL160W, strain elf1, stronger effect = lower value 0.0619 | S. cerevisiae deletion strains, locus YKL190W, strain CNB1, stronger effect = lower value 0.0467 | S. cerevisiae deletion strains, locus YKR001C, strain vps1, stronger effect = lower value 0.061 | S. cerevisiae deletion strains, locus YKR026C, strain gcn3, stronger effect = lower value 0.0601 | S. cerevisiae deletion strains, locus YKR091W, strain srl3, stronger effect = lower value 0.058 | S. cerevisiae deletion strains, locus YLL001W, strain dnm1, stronger effect = lower value 0.0595 | S. cerevisiae deletion strains, locus YLL026W, stronger effect = lower value 0.0612 | S. cerevisiae deletion strains, locus YLL041C, strain sdh2, stronger effect = lower value 0.0559 | S. cerevisiae deletion strains, locus YLR027C, strain aat2, stronger effect = lower value 0.0546 | S. cerevisiae deletion strains, locus YLR039C, strain RIC1, stronger effect = lower value 0.0839 | S. cerevisiae deletion strains, locus YLR058C, strain SHM2, stronger effect = lower value 0.048 | S. cerevisiae deletion strains, locus YLR102C, strain apc9, stronger effect = lower value 0.0608 | S. cerevisiae deletion strains, locus YLR113W, strain HOG1, stronger effect = lower value 0.126 | S. cerevisiae deletion strains, locus YLR221C, strain rsa3, stronger effect = lower value 0.0608 | S. cerevisiae deletion strains, locus YLR258W, strain gsy2, stronger effect = lower value 0.0595 | S. cerevisiae deletion strains, locus YLR262C, strain YPT6 (second series), stronger effect = lower value 0.0761 | S. cerevisiae deletion strains, locus YLR262C, strain YPT6, stronger effect = lower value 0.0956 | S. cerevisiae deletion strains, locus YLR268W, strain sec22, stronger effect = lower value 0.0648 | S. cerevisiae deletion strains, locus YLR320W, strain mms22, stronger effect = lower value 0.0851 | S. cerevisiae deletion strains, locus YLR330W, strain CHS5, stronger effect = lower value 0.0523 | S. cerevisiae deletion strains, locus YLR342W, strain FKS1 (second series), stronger effect = lower value 0.0636 | S. cerevisiae deletion strains, locus YLR342W, strain FKS1, stronger effect = lower value 0.0632 | S. cerevisiae deletion strains, locus YLR357W, strain rsc2, stronger effect = lower value 0.117 | S. cerevisiae deletion strains, locus YLR370C, strain arc18, stronger effect = lower value 0.0609 | S. cerevisiae deletion strains, locus YLR371W, strain rom2, stronger effect = lower value 0.0607 | S. cerevisiae deletion strains, locus YLR384C, strain iki3, stronger effect = lower value 0.0593 | S. cerevisiae deletion strains, locus YLR418C, strain cdc73, stronger effect = lower value 0.0915 | S. cerevisiae deletion strains, locus YML016C, strain PPZ1, stronger effect = lower value 0.0487 | S. cerevisiae deletion strains, locus YML032C, strain rad52, stronger effect = lower value 0.0671 | S. cerevisiae deletion strains, locus YML120C, strain ndi1, stronger effect = lower value 0.0572 | S. cerevisiae deletion strains, locus YML124C, strain tub3, stronger effect = lower value 0.0583 | S. cerevisiae deletion strains, locus YMR058W, strain fet3, stronger effect = lower value 0.0575 | S. cerevisiae deletion strains, locus YMR078C, strain ctf18, stronger effect = lower value 0.0701 | S. cerevisiae deletion strains, locus YMR125W, strain sto1, stronger effect = lower value 0.0716 | S. cerevisiae deletion strains, locus YMR129W, stronger effect = lower value 0.0557 | S. cerevisiae deletion strains, locus YMR205C, strain PFK2, stronger effect = lower value 0.0852 | S. cerevisiae deletion strains, locus YMR223W, strain ubp8, stronger effect = lower value 0.062 | S. cerevisiae deletion strains, locus YMR231W, strain pep5, stronger effect = lower value 0.0656 | S. cerevisiae deletion strains, locus YMR263W, strain SAP30, stronger effect = lower value 0.0571 | S. cerevisiae deletion strains, locus YMR307W, strain GAS1, stronger effect = lower value 0.108 | S. cerevisiae deletion strains, locus YNL067W, strain RPL9B, stronger effect = lower value 0.0475 | S. cerevisiae deletion strains, locus YNL071W, strain lat1, stronger effect = lower value 0.0591 | S. cerevisiae deletion strains, locus YNL128W, strain TEP1, stronger effect = lower value 0.0618 | S. cerevisiae deletion strains, locus YNL153C, strain GIM3, stronger effect = lower value 0.0449 | S. cerevisiae deletion strains, locus YNL183C, strain NPR1, stronger effect = lower value -0.000652 | S. cerevisiae deletion strains, locus YNL209W, strain ssb2, stronger effect = lower value 0.0584 | S. cerevisiae deletion strains, locus YNL233W, strain BNI4, stronger effect = lower value 0.0527 | S. cerevisiae deletion strains, locus YNL248C, strain rpa49, stronger effect = lower value 0.0732 | S. cerevisiae deletion strains, locus YNL250W, strain rad50, stronger effect = lower value 0.0632 | S. cerevisiae deletion strains, locus YNL271C, strain bni1, stronger effect = lower value 0.0624 | S. cerevisiae deletion strains, locus YNL298W, strain CLA4, stronger effect = lower value 0.0589 | S. cerevisiae deletion strains, locus YNL307C, strain MCK1, stronger effect = lower value 0.0687 | S. cerevisiae deletion strains, locus YNL322C, strain KRE1 (second series), stronger effect = lower value 0.0642 | S. cerevisiae deletion strains, locus YNL322C, strain KRE1, stronger effect = lower value 0.0479 | S. cerevisiae deletion strains, locus YNR049C, strain mso1, stronger effect = lower value 0.0549 | S. cerevisiae deletion strains, locus YNR052C, strain pop2, stronger effect = lower value 0.0601 | S. cerevisiae deletion strains, locus YOL006C, strain TOP1, stronger effect = lower value 0.0896 | S. cerevisiae deletion strains, locus YOL012C, strain htz1 0.179 | S. cerevisiae deletion strains, locus YOL147C, strain pex11, stronger effect = lower value 0.0594 | S. cerevisiae deletion strains, locus YOR001W, strain rrp6, stronger effect = lower value 0.0656 | S. cerevisiae deletion strains, locus YOR061W, strain CKA2, stronger effect = lower value 0.0451 | S. cerevisiae deletion strains, locus YOR069W, strain VPS5, stronger effect = lower value 0.0465 | S. cerevisiae deletion strains, locus YOR070C, strain gyp1, stronger effect = lower value 0.0589 | S. cerevisiae deletion strains, locus YOR080W, strain dia2, stronger effect = lower value 0.067 | S. cerevisiae deletion strains, locus YOR083W, strain WHI5, stronger effect = lower value 0.0647 | S. cerevisiae deletion strains, locus YOR106W, strain vam3, stronger effect = lower value 0.061 | S. cerevisiae deletion strains, locus YOR136W, strain idh2, stronger effect = lower value 0.0736 | S. cerevisiae deletion strains, locus YOR144C, strain elg1, stronger effect = lower value 0.0615 | S. cerevisiae deletion strains, locus YOR184W, strain ser1, stronger effect = lower value 0.0681 | S. cerevisiae deletion strains, locus YOR231W, strain MKK1, stronger effect = lower value 0.103 | S. cerevisiae deletion strains, locus YOR265W, strain rbl2, stronger effect = lower value 0.0567 | S. cerevisiae deletion strains, locus YOR270C, strain vph1, stronger effect = lower value 0.0916 | S. cerevisiae deletion strains, locus YOR290C, strain snf2, stronger effect = lower value 0.0706 | S. cerevisiae deletion strains, locus YOR316C, strain cot1, stronger effect = lower value 0.0552 | S. cerevisiae deletion strains, locus YPL051W, strain arl3, stronger effect = lower value 0.0635 | S. cerevisiae deletion strains, locus YPL055C, strain LGE1, stronger effect = lower value 0.0716 | S. cerevisiae deletion strains, locus YPL078C, strain atp4, stronger effect = lower value 0.0627 | S. cerevisiae deletion strains, locus YPL106C, strain sse1, stronger effect = lower value 0.1 | S. cerevisiae deletion strains, locus YPL240C, strain hsp82, stronger effect = lower value 0.0673 | S. cerevisiae deletion strains, locus YPL241C, strain CIN2, stronger effect = lower value 0.0518 | S. cerevisiae deletion strains, locus YPL256C, strain CLN2, stronger effect = lower value 0.125 | S. cerevisiae deletion strains, locus YPR119W, strain clb2, stronger effect = lower value 0.0622 | S. cerevisiae deletion strains, locus YPR141C, strain kar3, stronger effect = lower value 0.0653 | S. cerevisiae deletion strains, locus YPR163C, strain tif3, stronger effect = lower value 0.0696 | S. cerevisiae deletion strains, locus YPR167C, strain met16, stronger effect = lower value 0.0614 | S. cerevisiae deletion strains, strain wtn01, stronger effect = lower value 0.0602 | S. cerevisiae strains, strain wild type, stronger effect = lower value 0.0482
